Data on 26 molecules can be found in PubChem BioAssay (Tox21).

The source made the active and inactive calls. Calls follow the shape of the dose curve; as a rule, active = well fitted curve in the direction sought with a large enough effect in the repeat runs; inconclusive = weak or mixed curves; inactive = flat fitted curve, though single readings scatter.
% is scaled to controls: 0 for no effect and ±100 for the full control effect.

This test is described as follows: qHTS assay to test for compound auto fluorescence at 460 nm (blue) in HepG2 cell free culture (AID 720685). Conditions: Cell-free culture medium, blue autofluorescence 405/460 nm; series mostly up to 91.3 µM. The method in brief:
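Compound (23 nL) or DMSO pinned into cell-free MEM with 10% FBS; blue fluorescence read at 405/460 nm excitation/emission, expressed as auto-fluorescence equivalency to triamterene.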
Take `C[C@H](N)C(=O)c1ccccc1`: the molecule was called inactive. Turning to `Cc1ccc2c(c1)C1CN(C)CCC1N2` (stereo unspecified), the call was inactive.

Regarding `O=C(CCl)NCO`, the call was inactive.

`COc1ccc2c(C(=O)c3ccc(Cl)cc3)c(C)n(CC(=O)O)c2c1`: the call was inactive. Turning to `CNC(=O)O/N=C(/CSC)C(C)(C)C`, the result was inactive. With `C=CC(=O)OCCN(C)C`, the call was inactive. Regarding `CCN[C@H](C)Cc1cccc(C(F)(F)F)c1`, the outcome was inactive. Take `CCNc1nc(NCC)nc(SC)n1`: the call was inactive.

Turning to `CC(C)[N+](C)(CCC(C(N)=O)(c1ccccc1)c1ccccc1)C(C)C`, the fluorescence, % of fluorescent control is -0.0402% [at 18.6 µM] (inactive).

For `CCOC(=O)NC(C)(C)Cc1ccc(Cl)cc1`, the molecule was called inactive. Turning to `S=C=S`, the molecule was classed as inactive. Take `O=c1[nH]oc2c1CCNC2`: the call was inactive. Turning to `C=C(Cl)CCl`, the outcome was inactive.

With `COC(=O)c1ccc(CBr)cc1`, the outcome was inactive. As for `OP(O)c1ccccc1`, the molecule was classed as inactive. As for `CC(Cc1ccccc1)NCCn1cnc2c1c(=O)n(C)c(=O)n2C` (stereo unspecified), the call was inactive. As to `C=CC=O`, the result was inactive. Consider `[P]#[In]`, for which the result was inactive. On to `CN=CNc1ccc(C)cc1C`, for which the result was inactive.

As to `CCC1(CC)C(=O)C=CNC1=O`, the molecule was classed as inactive. Consider `CCC(=O)OC1(c2ccccc2)CCN(C)CC1`, for which the outcome was inactive. As for `Brc1c(Br)c(Br)c(Br)c(Br)c1Br`, the fluorescence, % of fluorescent control was 0.0001% [at 3.72 µM] (inactive). With `C[C@H](CN1CCOCC1)C(C(=O)N1CCCC1)(c1ccccc1)c1ccccc1`, the result was inactive. Turning to `Clc1cc2c(cc1Cl)Oc1cc(Cl)c(Cl)cc1O2`, the fluorescence, % of fluorescent control is -0.0614% [at 0.37 µM] (inactive).

Consider `CC#Cc1cc(C)nc(Nc2ccccc2)n1`, for which the molecule was called inactive. With `C=CC1(C)OC(=O)N(c2cc(Cl)cc(Cl)c2)C1=O` (stereo unspecified), the outcome was inactive.
